This note sets out measurements from PubChem BioAssay (Tox21).

A number with no mark means an inactive call. Records with an inconclusive call do not appear. Calls of active or inactive are those of the source. Unless noted, calls follow the shape of the full dose curve.

The nature of assay [1]: Nuclear factor erythroid 2-related factor 2/antioxidant responsive element (Nrf2/ARE) small molecule agonists: qHTS cell viability counter screen in human keratinocytes (AID 1919968; active = well fitted curve in the direction sought with a large enough effect in the repeat runs; an effect the other way counts as inactive or inconclusive; also: nearly all actives have a fitted effect of over 55% in size; also: potency is read from the fitted curve at half-maximal effect). A digest of the protocol: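 Parallel cytotoxicity read: KeratinoSens HaCaT cells, compound treatment 23 h, viability by CellTiter-Fluor fluorescence 1 h post-reagent.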
Assay [2] is described as follows: Nuclear factor erythroid 2-related factor 2/antioxidant responsive element (Nrf2/ARE) small molecule agonists: luciferase reporter gene qHTS assay in human keratinocytes (AID 1919969). Also: nearly all actives have a fitted effect of over 35% in size. Also: potency is read from the fitted curve at half-maximal effect.
The target in assay [3] is Gonadotropin-releasing hormone receptor (Homo sapiens) (UniProt P30968). Nature of the assay: Human gonadotropin-releasing hormone receptor (GnRHR) small molecule agonists, calcium flux assay in GnRHR-HEK293 cells (AID 1920063). Also: nearly all actives have a fitted effect of over 35% in size. A digest of the protocol: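 Calcium flux, agonist mode, human GnRHR stably integrated in HEK293; dye 1 h at 37 C before compound; Ex/Em=480/540 kinetic read, 3 min; 15 concentrations, triplicate.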
Gonadotropin-releasing hormone receptor (Homo sapiens), sequence (P30968 whole entry, looked up): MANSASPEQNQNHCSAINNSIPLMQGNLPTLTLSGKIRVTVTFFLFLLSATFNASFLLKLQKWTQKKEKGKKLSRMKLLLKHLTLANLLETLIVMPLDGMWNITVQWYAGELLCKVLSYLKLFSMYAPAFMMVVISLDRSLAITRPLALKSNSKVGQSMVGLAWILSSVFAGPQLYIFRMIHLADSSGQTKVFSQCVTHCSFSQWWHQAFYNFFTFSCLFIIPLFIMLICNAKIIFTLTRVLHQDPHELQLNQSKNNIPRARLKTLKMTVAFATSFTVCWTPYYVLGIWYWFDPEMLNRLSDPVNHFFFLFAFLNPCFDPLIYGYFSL

Assay [4] can be described thus: G protein-coupled receptor (GPCR) small molecule agonists, calcium flux assay: HEK293 wild type cell line counter screen (AID 1920065). A digest of the protocol: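 Non-specific calcium responders were flagged by adding DMSO-dissolved compounds to dye-loaded cells and reading 480/540 nm fluorescence each second for 3 min; ATP served as positive control.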
The nature of assay [5]: p53 small molecule agonists, cell-based qHTS assay with human liver microsomes (AID 1963577).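 Also: p53 response element beta-lactamase reporter cells with liver microsomes plus NADPH.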 A digest of the protocol: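 Steps: plate p53RE-bla cells, incubate 5 h at 37 C; add compound in DMSO; add microsomes (0.5 mg/mL final) and NADPH (0.5 mg/mL final); incubate 16 h at 37 C; add LiveBLAzer, 2 h RT; read fluorescence.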
Assay [6] in a line: p53 small molecule agonists, cell-based qHTS assay with rat liver microsomes (AID 1963578). The gist of the method: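 Metabolic activation is supplied by rat liver microsomes with NADPH (each 0.5 mg/mL final). p53RE-bla cells incubate with compound 16 h at 37 C; reporter activity is measured by LiveBLAzer fluorescence.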
Assay [7] can be described thus: p53 small molecule agonists, cell-based qHTS assay with human liver microsomes: qHTS cell viability counter screen (AID 1963579). Also: nearly all actives have a fitted effect of over 45% in size. Also: potency is read from the fitted curve at half-maximal effect. The gist of the method: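 After the 460/530 nm beta-lactamase read, CellTiter-Glo was added to the same wells and luminescence measured after 30 min at room temperature, giving viability of p53RE-bla cells treated 16 h with compounds plus microsomes and NADPH.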

The nature of assay [8]: p53 small molecule agonists, cell-based qHTS assay with rat liver microsomes: qHTS cell viability counter screen (AID 1963580). Also: nearly all actives have a fitted effect of over 45% in size. A digest of the protocol: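 After the beta-lactamase ratio was read, CellTiter-Glo was added to the same wells and luminescence measured at 30 min; cells had been treated 16 h at 37 C with compounds, rat liver microsomes and NADPH (0.5 mg/mL final each).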

Assay [9] is described as follows: p53 small molecule agonists, cell-based qHTS assay: qHTS cell viability counter screen (AID 1963581). Also: nearly all actives have a fitted effect of over 45% in size. The gist of the method:
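Multiplexed with the reporter read, a CellTiter-Glo step (30 min, room temperature) gauges ATP-based viability of HCT-116 p53RE-bla cells after 16 h compound incubation at 37 C.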

A short description of assay [10]: p53 small molecule agonists, cell-based qHTS assay (AID 1963582; active = well fitted activation curve with a large enough effect in the signal ratio in the repeat runs, not every such curve was filed as active; the % refers to the signal ratio). A digest of the protocol:
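Beta-lactamase reporter cells (p53RE-bla) treated with compounds for 16 h at 37 C; FRET substrate, 2 h, room temperature; fluorescence intensity.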

The target in assay [11] is 5-hydroxytryptamine receptor 2A (Homo sapiens) (UniProt P28223). Nature of the assay: 5-hydroxytryptamine receptor 2A (HTR2A) small molecule antagonists, cell-based qHTS assay (AID 1963586). Also: nearly all actives have a fitted effect of over 45% in size. A digest of the protocol: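 CHO cells stably expressing human HTR2A were plated for 18 h at 37 C, then loaded with calcium dye for 1 h. Compounds were preincubated 5 min at room temperature before DOI (4 nM solution) was added. Kinetic fluorescence was read for 3 min.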
5-hydroxytryptamine receptor 2A (Homo sapiens), sequence (P28223 whole entry, looked up): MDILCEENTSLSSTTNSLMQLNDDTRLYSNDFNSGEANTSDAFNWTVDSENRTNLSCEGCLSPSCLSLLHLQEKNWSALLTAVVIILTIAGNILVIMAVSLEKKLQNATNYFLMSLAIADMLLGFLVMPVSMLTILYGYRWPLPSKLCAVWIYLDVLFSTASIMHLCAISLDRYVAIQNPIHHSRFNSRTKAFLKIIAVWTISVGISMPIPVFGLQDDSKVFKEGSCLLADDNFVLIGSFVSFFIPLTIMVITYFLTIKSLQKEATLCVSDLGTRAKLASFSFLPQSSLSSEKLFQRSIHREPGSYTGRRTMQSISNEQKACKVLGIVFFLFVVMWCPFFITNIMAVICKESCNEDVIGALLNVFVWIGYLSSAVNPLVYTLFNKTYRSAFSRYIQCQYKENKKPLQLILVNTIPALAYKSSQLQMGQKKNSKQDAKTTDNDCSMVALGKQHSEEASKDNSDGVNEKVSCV

Assay [12] shares this target. Nature of the assay: 5-hydroxytryptamine receptor 2A (HTR2A) small molecule agonists, cell-based qHTS assay (AID 1963587). Also: nearly all actives have a fitted effect of over 30% in size. The gist of the method:
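CHO cells stably expressing human HTR2A, plated 18 h, loaded with calcium dye 1 h at 37 C. Agonist mode: compounds added and intracellular calcium fluorescence recorded kinetically for 2 min at 1 sec intervals.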

The target in assay [13] is Muscarinic acetylcholine receptor M1 (Homo sapiens) (UniProt P11229). The assay can be described thus: Cholinergic receptor muscarinic 1 (CHRM1) small molecule antagonists, cell-based qHTS assay (AID 1963588). Also: nearly all actives have a fitted effect of over 40% in size. The gist of the method: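 Compounds were tested at 15 concentrations in three independent runs. Dye-loaded CHRM1-CHO cells were exposed 5 min at room temperature before stimulation by acetylcholine added at 50nM. Intracellular calcium was read kinetically on FDSS for 3 min.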
Muscarinic acetylcholine receptor M1 (Homo sapiens), sequence (P11229 whole entry, looked up): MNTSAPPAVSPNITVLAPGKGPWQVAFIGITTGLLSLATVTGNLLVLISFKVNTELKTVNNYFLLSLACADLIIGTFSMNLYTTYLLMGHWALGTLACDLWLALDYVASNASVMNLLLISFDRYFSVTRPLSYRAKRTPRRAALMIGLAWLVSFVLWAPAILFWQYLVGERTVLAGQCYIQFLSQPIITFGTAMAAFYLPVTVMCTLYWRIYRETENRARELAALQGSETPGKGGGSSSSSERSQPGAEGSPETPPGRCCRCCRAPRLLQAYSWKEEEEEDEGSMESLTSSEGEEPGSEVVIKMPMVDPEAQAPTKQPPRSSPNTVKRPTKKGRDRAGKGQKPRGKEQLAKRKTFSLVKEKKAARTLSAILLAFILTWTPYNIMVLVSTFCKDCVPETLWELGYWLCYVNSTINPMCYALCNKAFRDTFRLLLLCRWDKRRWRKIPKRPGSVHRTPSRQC

Assay [14] has the same target. The assay can be described thus: Cholinergic receptor muscarinic 1 (CHRM1) small molecule agonists, cell-based qHTS assay (AID 1963589). Also: nearly all actives have a fitted effect of over 35% in size. The gist of the method:
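qHTS, 15-point titration, 3 independent runs: compounds pin-transferred onto dye-loaded CHRM1-CHO cells (human M1), calcium fluorescence followed every second to detect agonism.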

A short description of assay [15]: cAMP Responsive Elements (CRE) small molecule agonists, cell-based qHTS assay (AID 1963590). The gist of the method:
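Quantitative HTS for CRE agonists: HEK 293T CRE-bla cells, overnight plating, 3 h compound incubation at 37 C/5% CO2, then 2 h room-temperature LiveBLAzer B/G FRET substrate loading.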

The nature of assay [16]: cAMP Responsive Elements (CRE) small molecule antagonists, cell-based qHTS assay (AID 1963591; active = well fitted inhibition curve with a large enough effect in the signal ratio in the repeat runs, not every such curve was filed as active; the % refers to the signal ratio). A digest of the protocol: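 Fluorescence intensity from cleaved LiveBLAzer B/G substrate (2 h, room temperature) quantified CRE-bla activity in HEK 293T cells exposed 3 h to compound with 0.25 uM final NKH477.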
Assay [17] deals with Beta-2 adrenergic receptor (Homo sapiens) (UniProt P07550). The assay can be described thus: Adrenergic beta2 receptor (ADRB2) small molecule antagonists, cell-based qHTS assay (AID 1963592). Also: series mostly up to about 92 µM; nearly all actives have a fitted effect of over 50% in size. The gist of the method:
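Assay format: CHO-ADRB2 cells, 18-20hr seeding at 37C/5% CO2, then compound plus 1nM isoproterenol agonist mix for 0.5hr RT. Homogeneous time-resolved fluorescence cAMP detection after 1hr, expressed as 665/615 nm ratio.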

The target in assay [18] is D(2) dopamine receptor (Homo sapiens) (UniProt P14416). Nature of the assay: Dopamine D2 receptor (DRD2) small molecule agonists, cell-based qHTS assay (AID 1963594). Also: nearly all actives have a fitted effect of over 35% in size. A digest of the protocol:
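HEK293 cells stably expressing human DRD2, pre-treated with PDE inhibitor Ro20-1724 (0.1 mM final) and compound 10 min at room temperature, then stimulated with NKH477 (200nM […]) for 30 min. cAMP read by HTRF (665/620 nm).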

For assay [19] the target is unchanged. Nature of the assay: Dopamine D2 receptor (DRD2) small molecule antagonists, cell-based qHTS assay (AID 1963595; active = well fitted inhibition curve with a large enough effect in the signal ratio in the repeat runs, with a control signal flat; the % refers to the signal ratio). A digest of the protocol:
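Antagonist mode in DRD2-HEK293 cells: after compound addition with 0.1 mM Ro20-1724, cells received quinpirole (12 nM) and NKH477 (200 nM) for 30 min at room temperature; HTRF cAMP read after 1 h detection.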

In assay [20] the target is KiSS-1 receptor (Homo sapiens) (UniProt Q969F8). The assay can be described thus: Human kisspeptin (KISS1R) small molecule agonists, calcium flux assay in KISS1R-HEK293 cells (AID 1920064; active = well fitted curve in the direction sought with a large enough effect in the repeat runs; an effect the other way counts as inactive or inconclusive). A digest of the protocol: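 Triplicate 15-concentration series were applied to dye-loaded human KISS1R HEK293 cells, and agonist-evoked calcium fluorescence was captured for 3 min.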
KiSS-1 receptor (Homo sapiens), sequence (Q969F8 whole entry, looked up): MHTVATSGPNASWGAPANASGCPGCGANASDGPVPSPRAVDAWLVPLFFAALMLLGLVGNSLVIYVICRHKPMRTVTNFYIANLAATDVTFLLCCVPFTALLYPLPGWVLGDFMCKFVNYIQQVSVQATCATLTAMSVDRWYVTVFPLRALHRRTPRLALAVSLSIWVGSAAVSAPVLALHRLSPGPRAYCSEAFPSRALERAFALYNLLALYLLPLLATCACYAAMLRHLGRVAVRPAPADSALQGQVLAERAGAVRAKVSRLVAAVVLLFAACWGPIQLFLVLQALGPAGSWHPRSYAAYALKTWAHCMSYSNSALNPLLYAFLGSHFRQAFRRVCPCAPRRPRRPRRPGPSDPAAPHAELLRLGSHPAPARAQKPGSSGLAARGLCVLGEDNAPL
% is scaled to controls: 0 for no effect and ±100 for the full control effect.

Beta-2 adrenergic receptor (Homo sapiens), sequence (P07550 whole entry, looked up): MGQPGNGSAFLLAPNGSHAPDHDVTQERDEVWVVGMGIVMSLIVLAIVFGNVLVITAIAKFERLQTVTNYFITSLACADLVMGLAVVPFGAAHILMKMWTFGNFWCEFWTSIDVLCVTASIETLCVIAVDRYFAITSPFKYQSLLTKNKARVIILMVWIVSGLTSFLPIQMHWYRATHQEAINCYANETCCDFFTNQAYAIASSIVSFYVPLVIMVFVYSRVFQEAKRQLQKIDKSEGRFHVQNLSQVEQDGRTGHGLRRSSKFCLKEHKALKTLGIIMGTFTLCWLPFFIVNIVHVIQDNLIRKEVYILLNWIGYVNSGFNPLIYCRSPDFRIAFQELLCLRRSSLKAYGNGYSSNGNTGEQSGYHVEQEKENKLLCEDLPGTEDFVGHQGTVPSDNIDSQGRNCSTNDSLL
D(2) dopamine receptor (Homo sapiens), sequence (P14416 whole entry, looked up): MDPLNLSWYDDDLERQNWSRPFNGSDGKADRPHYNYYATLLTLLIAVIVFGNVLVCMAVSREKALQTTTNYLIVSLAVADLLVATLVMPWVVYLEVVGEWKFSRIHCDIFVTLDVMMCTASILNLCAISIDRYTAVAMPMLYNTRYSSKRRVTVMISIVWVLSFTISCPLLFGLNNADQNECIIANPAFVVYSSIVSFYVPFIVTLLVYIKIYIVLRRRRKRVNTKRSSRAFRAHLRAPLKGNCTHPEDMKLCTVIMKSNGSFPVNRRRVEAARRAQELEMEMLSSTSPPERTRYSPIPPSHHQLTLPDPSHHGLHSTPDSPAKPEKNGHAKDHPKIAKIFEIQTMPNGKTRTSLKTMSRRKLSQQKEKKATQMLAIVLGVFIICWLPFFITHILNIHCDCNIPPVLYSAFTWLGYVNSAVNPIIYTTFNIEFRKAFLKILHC

As for `CC1(C)CC(OC(=O)CCCCCCCCC(=O)OC2CC(C)(C)NC(C)(C)C2)CC(C)(C)N1`, the figures for the activity change, negative = cytotoxicity in assay [1], in assay [8] and in assay [9] were -0.0002% [at 19 µM], 20.2% [at 13.5 µM] and -0.213% [at 13.5 µM], respectively. Moreover, in [2], the activity, positive = activation was -1.35% [at 19 µM]. Further, the activity change in [3] was 1.96% [at 11.8 µM, hits give high values]. Further, the activation in assay [4] is 0.376% [at 11.8 µM]; in [5], 1.98% [at 13.5 µM]; in assay [6], 0.45% [at 13.6 µM]; in [10], -3.4% [at 13.5 µM]; in assay [12], 2.3% [at 15.9 µM]; in assay [14], -1.98% [at 15.8 µM]. Further, the activation in assay [15] was 1.42% [at 19 µM]; in assay [18], -4.7% [at 19 µM]. Also, the Potency in [7] was 0.884 µM (active). In addition, the results for the activity, negative = inhibition in [11] and in assay [13] were -5.05% [at 12.7 µM] and 30.1% [at 12.6 µM], respectively. In addition, the activity change, negative = inhibition was -9.13% [at 18.9 µM] in [16], 8.71% [at 19 µM] in assay [17] and 0.47% [at 18.9 µM] in assay [19].
Turning to `Nc1cc(C(F)(F)F)ccc1S`, the Potency in assay [1] was 26.6 µM (active); in assay [2] it was 13.3 µM (active). Further, the Potency result in assay [3], in assay [5], in [6], in [8], in assay [9] and in [11] was “inactive” each time. Also, the Potency entry in [13], in [17], in [18] and in [19] was “inactive” each time. Besides, the result in [20] was inactive.
For the molecule `CC1CC(C)C(=O)C1=O` (stereo unspecified), the Potency result in assay [1], in assay [2], in assay [3], in assay [5], in assay [6] and in [7] was “inactive” in each case. In addition, the Potency entry in assay [8], in assay [9], in assay [10], in assay [11], in assay [12] and in assay [13] was “inactive” each time. The Potency result in assay [14], in [15], in assay [18] and in assay [19] was “inactive” each time. The result in assay [4] was inactive.
Regarding `COc1cc2c(cc1OC)CN(C(=O)[C@H](C)N[C@@H](CCc1ccccc1)C(=O)O)[C@H](C(=O)O)C2`, the Potency result in assay [1], in [2], in assay [3], in [5], in assay [6] and in [7] was “inactive” in each case. For the same molecule, the Potency entry in assay [8], in assay [9], in assay [10], in assay [11], in assay [12] and in assay [13] was “inactive” in each case. Moreover, the Potency entry in assay [14], in [15], in [16], in assay [17], in assay [18] and in assay [19] was “inactive” throughout. Besides, the outcome in assay [4] was inactive.
For `Oc1ccc2c(c1)OCO2`, the Potency entry in assay [1], in assay [2], in [3], in assay [5], in assay [7] and in assay [8] was “inactive” in each case. For the same molecule, the Potency result in assay [10], in assay [11], in assay [12], in assay [13], in assay [14] and in assay [15] was “inactive” in each case. For the same molecule, the Potency result in [16], in [17], in assay [18] and in assay [19] was “inactive” each time. Further, the outcome in assay [20] was inactive.
Regarding `O=NN(CCCl)C(=O)NC1CCCCC1`, the Potency entry in assay [1], in assay [2], in assay [3], in assay [5], in assay [6] and in assay [8] was “inactive” each time. The Potency result in [9], in assay [10], in [15], in assay [16], in assay [17] and in [19] was “inactive” each time. In addition, the outcome in assay [20] was inactive.
With `CCCCCCCCC=O`, the Potency entry in assay [1], in assay [2], in assay [3], in assay [5], in assay [6] and in assay [7] was “inactive” in each case. Further, the Potency entry in [8], in assay [9], in assay [10], in assay [11], in assay [12] and in assay [13] was “inactive” throughout. Further, the Potency result in assay [14], in assay [15], in assay [17], in [18] and in [19] was “inactive” each time. For the same molecule, in assay [4], the outcome was inactive.
